Source: PubChem (National Center for Advancing Translational Sciences (NCATS))
Tau ThT inhib = inhibitors of human tau fibril formation, thioflavin T binding; recombinant tau K18 P301L, heparin-induced fibrillization, ThT fluorescence; 2.1% of 270,000 active; Potency, µM (titrated, usually from 57.4 µM), inactives show at the top dose activity, negative = inhibition, most hits filed as inhibitors; AID 1460; further: potency means the concentration at half of the fitted maximal effect; nearly all actives have a fitted effect of over 55% in size
Target sequence (P10636 561-689 P618L limits assumed): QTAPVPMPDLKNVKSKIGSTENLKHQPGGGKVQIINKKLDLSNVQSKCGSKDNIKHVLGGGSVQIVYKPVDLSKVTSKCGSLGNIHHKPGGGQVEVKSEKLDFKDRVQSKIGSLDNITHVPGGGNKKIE
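Heparin-induced (20 uM) aggregation of recombinant human K18 P301L tau, 15 uM unlabeled with 0.24 uM labeled, pH 7 acetate buffer, 6 hr at 37 C with compound. Fibrils quantified by 30 uM ThT fluorescence after 1 hr ambient incubation.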
Tau fluor cs = counter-screen for tau fibril formation inhibitors. 0.93% of 280,000 active. Potency, µM (top dose mostly 57.7 µM), without a hit: top-dose activity change, negative = decrease. AID 1463. tau K18 P301L Alexa594 fluorescence, heparin fibrillization; further: potency means the concentration at half of the fitted maximal effect; nearly all actives have a fitted effect of over 55% in size
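Human tau K18 P301L (15 uM unlabeled, 0.24 uM Alexa 594-labeled) in 100 mM sodium acetate pH 7 with 20 uM heparin, 6 hr at 37 C. ThT 30 uM added, 1 hr ambient; Alexa 594 FP and total fluorescence read at 555/632 nm.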
Tau fibril FP = blocks human tau fibril formation measured by polarization | P10636 | K18 P301L tau heparin fibrillization, Alexa594 FP, 6 h | Potency, µM (series often up to 57.7 µM), without a hit: top-dose activity, negative = inhibition, hits mostly inhibitors | 0.39% of 280,000 active | AID 1468; further: potency means the concentration at half of the fitted maximal effect; nearly all actives have a fitted effect of over 55% in size
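Quantitative HTS format: compounds meet 15 uM recombinant K18 P301L tau and Alexa 594-tau tracer in 100 mM sodium acetate pH 7; 20 uM heparin triggers fibrillization at 37 C over 6 hr; FP gives the signal.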
FBPA coupling cs = coupling enzyme interference in Giardia aldolase counter-screen; coupling enzyme system counterscreen, AmpLite Red fluorescence; activity change, negative = inhibition, % at 58.2 µM, hits read low; 0.67% of 290,000 active; AID 2472; in the data active means activity change below about -30%
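First, compound is pin-transferred into glyceraldehyde-3-phosphate coupling-enzyme reagent at 57.5 uM final and held 10 min at RT. Next, substrate, coupling system and AmpLite Red are added. After 20 min RT, fluorescence (525/598 nm) is read.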
Sfp inh = blocks B. subtilis Sfp PPTase activity; Q9F4F7; Biochemical Sfp PPTase activity, qHTS; Potency, µM, for inactives: largest response in the series, negative = inhibition, usual class: inhibitors; 3.5% of 310,000 active; AID 1490;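 further: the enzyme is Sfp with the accession as filed and its product quenches rhodamine fluorescence; potency means the concentration at half of the fitted maximal effect; 0% = enzyme reaction without inhibitor and -100% = no enzyme wells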
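Compounds were incubated with enzyme (final 15 nM) for 15 min at room temperature before substrate addition started the reaction. Fluorescence at 525 nm excitation, 598 nm emission was recorded immediately and after 30 minutes.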
* marks the source's active call; other numbers are inactive results; ? = inconclusive; / = no result shown; ! = not confirmed by another sample; [ ] = dose if it differs, or a comment. In the library only some 5.2% were active in any assay of this set; here they are far more common. Unless noted, the call rests on the fitted dose curve; in most records, active means well fitted curve in the direction sought with a large enough effect; inconclusive means small, poorly fitted or top-dose-only effect, or another doubt; inactive means no such curve, though single readings can be large; an effect the other way counts as inactive or inconclusive. Unless noted, on the % scale 0 is the no-effect control and ±100 the full control effect.

SMILES	Tau ThT inhib	Tau fluor cs	Tau fibril FP	FBPA coupling cs	Sfp inh
Cc1cccc(/N=C/c2c(O)[nH]c3ccccc23)n1	?	-21.0%	15.2%	-7.4	-8.1%
Cc1cccc(C(=O)Nc2ccc(N3CC=C(c4ccccc4C)CC3)c(C(=O)O)c2)c1	?	-13.3%	-8.0%	/	/
C=CCn1c(Cc2ccccc2)n[nH]c1=S	2.7%	5.0%	10.6%	-0.2	-16.4%
Cc1oc2ncn(C)c(=O)c2c1C(=O)NCCCN1CCCC(C)C1 (stereo unspecified)	-0.3%	-5.2%	-9.6%	/	/
COc1cc(C(=S)N2CCOCC2)ccc1OC(=O)c1cccc(C)c1	/	/	/	-5.2	79.4µM*
CC(=O)OCC1=C[C@H]2[C@@H]3C(C)(C)[C@]3(OC(C)=O)C[C@@H](C)[C@]2(O)[C@@H]2C=C(C)C(=O)[C@@]2(O)C1	/	/	/	-6.3	3.9%
Cc1cccc(NC(=O)C2SC(=Nc3c(C)cccc3C)C(C(=O)N3CCOCC3)=C2N)c1 (stereo unspecified)	7.08µM*	?	?	-5.0	-12.5%
O=S(=O)(Nc1ccc(O)c(Sc2nc3ccccc3s2)c1)c1ccc(F)cc1	-15.0%	?	8.0%	-0.2	2.7%
COc1ccc(-n2c(CN3CCC(C)CC3)nc3ccc([N+](=O)[O-])cc3c2=O)c(OC)c1	?	-14.8%	1.5%	-2.9	25.1µM*
Cc1cc(C)n2nc(SCC(=O)Nc3cc(Cl)ccc3C)nc2n1	4.5%	-0.9%	-6.6%	/	/
CC(=O)NS(=O)(=O)c1ccc(NC(=O)/C=C/c2ccc(C)o2)cc1	?	-4.8%	?	-6.2	5.01µM*
CCOc1ccc(C(=O)Nc2ccc3nc(Nc4cccc(C(F)(F)F)c4)cc(C)c3c2)cc1OCC	?	3.55µM*[quencher]	-7.9%	/	/
COc1cc(/C=C2\COC/C(=C\c3ccc(O)c(OC)c3)C2=O)ccc1O	10µM*	?	?	1.4	7.7%
O=C(CSc1ccc(-c2ccco2)nn1)N1CCCC1	?	-14.5%	-5.1%	1.4	50.1µM*
Cc1ccc(/C=N/Nc2cccc3cccnc23)c(O)c1	-8.6%	-7.3%	-7.1%	-4.3	44.7µM*
O=C(O)CCCN1C(=O)/C(=C\c2ccc(-c3nc4ccccc4s3)o2)SC1=S	2.51µM*	?	?	-2.4	50.1µM*
Cc1ccc(O)c(NC(=O)c2cc([N+](=O)[O-])ccc2Cl)c1	9.5%	0.1%	0.2%	-4.2	?
COC(=O)c1c(NC(=O)C2CC2)sc2c1CCN(C(C)=O)C2	5.2%	15.6%	8.5%	-4.2	14.1µM*
CCCc1ccc(OC(=O)c2ccc(O)cc2Cl)cc1	?	?	28.2µM*	4.7	1.4%
COc1ccc(CCNC(=O)CSC(=O)c2ccccc2)cc1OC	?	-14.6%	-11.9%	-0.5	44.7µM*
CCN(CC)c1ccc(C2C(C(=O)Nc3ccccc3C)=C(C)Nc3ncnn32)cc1 (stereo unspecified)	-5.7%	-24.2%	-3.0%	/	/
COC(=O)c1ccccc1NC(=O)c1sc(=S)n(C)c1N	?	?	3.6%	1.0	25.1µM*
C=C(C)COc1ccc(-c2n[nH]c(C)c2Oc2ccccc2OC)c(O)c1	?	-27.7%	-6.0%	-15.0	-16.8%
COc1ccc(-c2csc(N3CCN(c4cc5c(cc4Cl)nc(-c4ccncc4)n5CCOCCO)CC3)n2)cc1	/	/	/	-2.7	44.7µM*
Brc1ccc(-c2csc(NNC3=NCCCCC3)n2)cc1	?	?	-6.0%	-1.3	50.1µM*
SMILES	Tau ThT inhib	Tau fluor cs	Tau fibril FP	FBPA coupling cs	Sfp inh
COc1cc(C=O)c([N+](=O)[O-])cc1OC	3.16µM*	?	6.31µM*	-61.3*	-4.0%
C[C@@H]1O[C@H](O[C@@H]2C(O)[C@H](O)[C@@H](CO)O[C@H]2Oc2cc(O)c3c(=O)cc(-c4ccc(O)cc4)oc3c2)[C@H](O)[C@H](O)[C@H]1O (stereo partly specified)	/	/	/	3.2	4.3%
COc1ccc(Nc2nc(N)c3cc(OC)c(OC)cc3n2)cc1	?	11.2µM*[quencher]	?	/	/
Cc1ccc(CN2C(=O)N/C(=C\c3ccc(-c4ccc(C(=O)O)cc4C)o3)C2=O)cc1	?	-11.7%	8.0%	5.4	-26.6%
Cc1ccc2nc(/C(C#N)=C/c3cccc(Br)c3)[nH]c2c1	5.01µM*	?	-3.9%	/	/
COc1ccc(CCNC(=O)/C=C/c2ccco2)cc1OC	/	/	/	-0.3	44.7µM*
CCOC(=O)N1CCc2c(sc3c2C(=O)NC(c2ccc(N(C)C)cc2)N3)C1 (stereo unspecified)	0.891µM*	-15.2%	-19.1%	/	/
CCC(=O)N(CC)C1=C(O)c2ccccc2C(=O)C1=O	15.8µM*	?	?	-60.9*	11.2µM*
Cc1ccccc1NC(=S)N/N=C/C(C)c1ccccc1 (stereo unspecified)	?	-10.5%	7.3%	0.2	-13.4%
C(=N\c1nccs1)/c1c[nH]c2ccccc12	-10.4%	-6.6%	1.8%	-11.9	44.7µM*
CCc1ccc(NC(=O)Cn2c(=O)n(Cc3nc(C)no3)c(=O)c3cc4c(cc32)OCO4)cc1	0.4%	?	?	/	/
O=S(=O)(c1ccc(Cl)nc1)N1CCCc2ccccc21	-2.6%	-1.8%	8.4%	-33.3*	8.2%
COc1cc(OC)cc(C(=O)N2CCN(Cc3ccccc3[N+](=O)[O-])CC2)c1	-14.9%	-8.3%	-3.4%	2.7	50.1µM*
COc1ccc(/C=N/NC(=O)CC(=O)NCc2cccnc2)c(OC)c1	-2.6%	-1.8%	8.6%	1.3	9.0%
COc1ncc2nc(C)c(=O)n(Cc3cccs3)c2n1	/	/	/	2.5	-7.9%
NS(=O)(=O)c1ccc(NCCCn2ccnc2)c([N+](=O)[O-])c1	/	/	/	1.6	-1.6%
Cc1cc(O)c(C)c2c1CC[C@H]1[C@H](C)C(=O)O[C@H]21	-4.5%	-10.6%	2.8%	3.8	26.2%
Cc1nnc2c(Nc3cccc(O)c3)nc3ccccc3n12	0.3%	-5.5%	-2.7%	/	/
COc1ccc2c(c1)C(=NN)c1cc(OC)ccc1-2	10µM*	?	0.3%	/	8.1%
CCCNC(=O)c1ccc(N2CCC3(CC2)CC(c2ccccc2)=NO3)c(NC(=O)c2ccccc2)c1	/	/	/	0.8	56.2µM*
O=C(C1CCCCC1)N(CCN1CCN(c2ccccc2CO)CC1)c1ccccn1	-4.3%	-7.5%	-0.7%	/	22.0%
Cc1ccc(C(=O)O)cc1-c1ccc(/C=C2/NC(=O)N(c3ccccc3)C2=O)o1	28.2µM*	-26.7%	-14.2%	-18.3	22.4µM*
